These results are taken from PubChem BioAssay (NCATS).

Assay [1] has as its target Peroxisome proliferator-activated receptor gamma (Homo sapiens) (UniProt P37231). In words: qHTS assay for small molecule agonists of peroxisome proliferator-activated receptor gamma signaling (AID 588536; active = well fitted curve in the direction sought with a large enough effect in the signal ratio, with a control signal flat, not every such curve was filed as active; the % refers to the signal ratio;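 note: 0% = DMSO basal wells and 100% = rosiglitazone at 2 µM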). In outline:
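PPAR-gamma-UAS-bla HEK293 cells in medium with 1% charcoal/dextran-treated FBS were exposed to compounds for 16 h at 37 C. Beta-lactamase activity was read with CCF4 substrate (405 nm excitation, 460/530 nm emission).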

Assay [2] shares this target. In words: qHTS assay for small molecule antagonists of peroxisome proliferator-activated receptor gamma signaling (AID 588537; active = well fitted inhibition curve with a large enough effect in the signal ratio, with a control signal flat, not every such curve was filed as active; the % refers to the signal ratio;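 note: reporter cells co-stimulated with 50 nM rosiglitazone agonist during compound treatment; % of control where 0% means no effect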). In outline:
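PPAR-gamma-UAS-bla HEK293 cells (3000/well, 1% charcoal/dextran-stripped FBS) were preincubated 6-6.5 h at 37 C, given titrated compounds, then stimulated with 50 nM rosiglitazone for 16 h. Beta-lactamase activity was read with CCF4 dye; IC50 came from Hill fits.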
Background: qHTS replaces the single test concentration by a dilution series.

The target in assay [3] is Vitamin D3 receptor (Homo sapiens) (UniProt P11473). As to the kind of experiment: qHTS assay for small molecule antagonists of vitamin D receptor signaling (AID 588541).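 Note: receptor activated by calcitriol during compound treatment; series mostly up to about 77 µM; % is set by controls: 0 for no effect and ±100 for the full control effect.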 In outline:
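VDR-UAS-bla HEK293T cells (2000/well, 2% charcoal-stripped FBS) were treated with titrated compounds plus 1-alpha,25-dihydroxyvitamin D3 (50 nM or 3 nM final) for 16 h at 37 C. CCF4 beta-lactamase fluorescence was read; Hill fits gave IC50.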

The target is the same in assay [4]. As to the kind of experiment: qHTS assay for small molecule agonists of vitamin D receptor signaling (AID 588543).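 Note: 0% = DMSO basal and 100% = reference agonist control.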 In outline: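 Reporter cells (HEK293T, VDR-UAS-bla) were seeded in medium with 2% charcoal-stripped serum and incubated 5 h, then compounds in concentration series were added for 16 h at 37 °C. Stimulation was scaled between DMSO basal and 50 nM 1α,25-dihydroxyvitamin D3.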

Assay [5] has as its target Thyroid hormone receptor beta (Homo sapiens) (UniProt P10828). In words: qHTS assay for small molecule antagonists of thyroid hormone receptor beta signaling (AID 588547; active = well fitted inhibition curve with a large enough effect in the signal ratio, with a control signal flat, not every such curve was filed as active; the % refers to the signal ratio;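 note: cells stimulated with 0.4 nM T3 agonist during compound exposure; series mostly up to about 77 µM; % is set by controls: 0 for no effect and ±100 for the full control effect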). To be noted: TR-UAS-bla HEK293, beta-lactamase ratio, antagonist mode, 18 h. In outline:
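TR-UAS-bla GripTite HEK293 cells in 2% charcoal/dextran FBS medium were preincubated 4 h at 37 C, given compound (0.59 nM to 92 uM) plus 0.4 nM T3 (final) for 18 h, then CCF4 for 2 h at RT; Hill fit gave IC50.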

A short description of assay [6]: qHTS assay for small molecule activators of the p53 signaling pathway (AID 651743; active = well fitted activation curve with a large enough effect in the signal ratio, not every such curve was filed as active; the % refers to the signal ratio; note: series mostly up to about 92 µM; % of control where 0% means no effect). To be noted: HCT-116 p53RE-bla, beta-lactamase FRET ratio, 16 h; activation: hits give high values. In outline: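 p53RE-bla HCT-116 cells with a stably integrated beta-lactamase reporter under p53 response elements were plated, rested 5 hours at 37 C/5% CO2, then exposed to compounds in DMSO for 16 hours at 37 C. LiveBLAzer B/G FRET substrate was read after 2 hours at room temperature.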

Assay [7] concerns the target Bile acid receptor (Homo sapiens) (UniProt Q96RI1). In words: qHTS assay for small molecule antagonists of farnesoid X receptor signaling (AID 588526). Note: % is set by controls: 0 for no effect and ±100 for the full control effect. In outline: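 Concentration-response titrations were fitted to the Hill equation for half-maximal inhibition and maximal response, with data normalised to 50 uM chenodeoxycholic acid and DMSO control wells. Cells: FXR-UAS-bla HEK293T, dialyzed FBS.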

Assay [8] in a line: qHTS assay for small molecule agonists of the antioxidant response element (ARE) signaling pathway (AID 651741; active = well fitted activation curve with a large enough effect in the signal ratio; the % refers to the signal ratio; note: potency is the fitted concentration of half-maximal effect; for activation: % of control where 0% means no effect). In outline:
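ARE-bla HepG2 cells (beta-lactamase reporter under ARE control) were plated at 2,000 cells/well, preincubated 5 h at 37 C/5% CO2, then treated with DMSO-dissolved compounds for 16 h at 37 C; LiveBLAzer B/G FRET substrate added, fluorescence read after 2 h at room temperature.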

For assay [9], the target named is Androgen receptor (Homo sapiens) (UniProt P10275). In words: qHTS assay for small molecule agonists of androgen receptor signaling (AID 588515; active = well fitted curve in the direction sought with a large enough effect in the signal ratio, with a control signal flat; the % refers to the signal ratio; note: % is set by controls: 0 for no effect and ±100 for the full control effect). The note with it: AR-UAS-bla HEK293, beta-lactamase ratio, agonist 16 h; activation: hits give high values. In outline:
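EC50 and efficacy came from Hill fits of titrations (up to 92 uM) normalized to 30 nM R1881 as 100% and DMSO as 0%. Compound exposure was 16 h at 37 C on AR-UAS-bla HEK293 cells, with a 405/460/530 nm CCF4 fluorescence read.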

Molecules are shown by their SMILES. Records with an inconclusive call do not appear. Values without a mark were called inactive. The source made the active and inactive calls. Unless noted, calls come from the whole dose curve.

Thyroid hormone receptor beta (Homo sapiens), sequence (P10828 whole entry, looked up): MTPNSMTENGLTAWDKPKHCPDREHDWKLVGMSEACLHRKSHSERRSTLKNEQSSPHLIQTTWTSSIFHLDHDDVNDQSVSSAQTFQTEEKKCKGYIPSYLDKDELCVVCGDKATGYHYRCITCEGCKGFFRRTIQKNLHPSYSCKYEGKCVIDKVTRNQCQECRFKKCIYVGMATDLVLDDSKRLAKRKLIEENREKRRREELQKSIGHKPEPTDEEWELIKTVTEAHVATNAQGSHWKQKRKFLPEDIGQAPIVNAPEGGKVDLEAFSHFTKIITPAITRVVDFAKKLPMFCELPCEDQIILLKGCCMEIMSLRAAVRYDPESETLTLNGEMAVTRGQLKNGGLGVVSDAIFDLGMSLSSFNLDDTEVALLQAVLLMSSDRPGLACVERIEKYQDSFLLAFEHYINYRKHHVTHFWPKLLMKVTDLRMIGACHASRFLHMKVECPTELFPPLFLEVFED
Peroxisome proliferator-activated receptor gamma (Homo sapiens), sequence (P37231 whole entry, looked up): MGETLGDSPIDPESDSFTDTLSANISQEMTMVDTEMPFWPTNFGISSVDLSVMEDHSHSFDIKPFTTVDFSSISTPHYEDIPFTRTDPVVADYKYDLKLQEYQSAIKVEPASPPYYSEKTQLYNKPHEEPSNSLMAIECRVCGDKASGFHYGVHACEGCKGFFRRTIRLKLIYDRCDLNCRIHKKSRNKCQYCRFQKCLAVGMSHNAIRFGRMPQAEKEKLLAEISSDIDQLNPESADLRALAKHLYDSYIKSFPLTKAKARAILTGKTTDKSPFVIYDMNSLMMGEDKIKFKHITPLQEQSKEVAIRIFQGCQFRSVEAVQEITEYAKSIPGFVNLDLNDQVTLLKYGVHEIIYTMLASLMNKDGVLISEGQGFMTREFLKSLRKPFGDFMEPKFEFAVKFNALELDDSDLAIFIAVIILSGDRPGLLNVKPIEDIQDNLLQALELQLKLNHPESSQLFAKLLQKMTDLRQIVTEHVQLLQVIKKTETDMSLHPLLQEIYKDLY
Vitamin D3 receptor (Homo sapiens), sequence (P11473 whole entry, looked up): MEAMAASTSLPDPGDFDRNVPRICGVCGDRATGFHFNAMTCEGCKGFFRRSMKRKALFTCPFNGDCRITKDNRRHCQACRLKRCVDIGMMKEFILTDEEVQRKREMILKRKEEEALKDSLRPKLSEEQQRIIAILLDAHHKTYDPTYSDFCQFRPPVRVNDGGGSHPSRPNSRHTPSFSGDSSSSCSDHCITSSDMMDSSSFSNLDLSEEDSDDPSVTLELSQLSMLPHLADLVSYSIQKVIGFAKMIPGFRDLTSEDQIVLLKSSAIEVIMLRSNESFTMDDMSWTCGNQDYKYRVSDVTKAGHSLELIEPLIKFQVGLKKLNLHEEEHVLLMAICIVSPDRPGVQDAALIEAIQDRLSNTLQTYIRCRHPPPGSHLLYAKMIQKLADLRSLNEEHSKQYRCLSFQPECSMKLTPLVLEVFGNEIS
Bile acid receptor (Homo sapiens), sequence (Q96RI1 whole entry, looked up): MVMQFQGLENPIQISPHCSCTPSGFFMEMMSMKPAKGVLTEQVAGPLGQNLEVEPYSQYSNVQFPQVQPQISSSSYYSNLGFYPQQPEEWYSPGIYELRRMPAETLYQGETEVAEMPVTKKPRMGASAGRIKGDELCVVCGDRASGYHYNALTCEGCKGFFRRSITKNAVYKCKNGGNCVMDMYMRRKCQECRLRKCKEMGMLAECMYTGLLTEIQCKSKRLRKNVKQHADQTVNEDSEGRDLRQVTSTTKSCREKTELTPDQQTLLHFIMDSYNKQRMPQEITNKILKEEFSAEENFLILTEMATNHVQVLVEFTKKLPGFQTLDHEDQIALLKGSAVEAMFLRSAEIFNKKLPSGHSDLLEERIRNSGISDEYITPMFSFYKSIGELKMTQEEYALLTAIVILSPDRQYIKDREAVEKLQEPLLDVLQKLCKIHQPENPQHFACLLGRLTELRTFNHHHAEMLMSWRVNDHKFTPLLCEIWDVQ
Androgen receptor (Homo sapiens), sequence (P10275 whole entry, looked up): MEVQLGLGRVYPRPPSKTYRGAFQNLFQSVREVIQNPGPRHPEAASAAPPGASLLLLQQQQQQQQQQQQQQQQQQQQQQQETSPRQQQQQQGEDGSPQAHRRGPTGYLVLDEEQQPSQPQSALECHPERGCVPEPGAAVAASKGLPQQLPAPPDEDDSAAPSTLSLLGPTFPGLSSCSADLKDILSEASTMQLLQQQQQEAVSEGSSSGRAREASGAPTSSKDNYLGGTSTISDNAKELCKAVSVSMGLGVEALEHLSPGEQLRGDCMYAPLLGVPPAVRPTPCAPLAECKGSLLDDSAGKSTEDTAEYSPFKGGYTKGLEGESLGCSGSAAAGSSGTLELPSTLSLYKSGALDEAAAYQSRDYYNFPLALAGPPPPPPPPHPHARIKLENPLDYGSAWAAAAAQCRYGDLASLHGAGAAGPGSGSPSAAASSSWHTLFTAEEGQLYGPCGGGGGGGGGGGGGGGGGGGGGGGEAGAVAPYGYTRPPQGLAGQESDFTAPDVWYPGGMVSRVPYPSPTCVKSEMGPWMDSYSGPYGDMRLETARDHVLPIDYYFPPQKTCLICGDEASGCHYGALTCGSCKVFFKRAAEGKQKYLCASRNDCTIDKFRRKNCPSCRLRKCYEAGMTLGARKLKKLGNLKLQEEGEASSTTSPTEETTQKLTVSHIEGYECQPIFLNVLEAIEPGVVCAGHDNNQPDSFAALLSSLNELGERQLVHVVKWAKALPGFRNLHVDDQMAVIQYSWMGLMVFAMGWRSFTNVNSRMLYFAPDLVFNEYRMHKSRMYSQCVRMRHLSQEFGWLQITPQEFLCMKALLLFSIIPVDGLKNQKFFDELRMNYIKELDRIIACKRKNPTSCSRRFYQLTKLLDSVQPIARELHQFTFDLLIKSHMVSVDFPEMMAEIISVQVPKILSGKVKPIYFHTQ

On to `O=C(Cl)c1cc(Cl)cc(Cl)c1`, for which the compound was called inactive in assay [1] and in [4]. The Potency entry in assay [2] and in [3] was “inactive” throughout. Further, the activity change % (negative = inhibition) in assay [5] was -10.7%. Further, in [6], the activation is -0.691%.

Take `O=C(O)C(c1ccc(Cl)cc1)c1ccc(Cl)cc1`: the Potency entry in [7] and in assay [3] was “inactive” each time. Further, the outcome in assay [4] was inactive. Further, in assay [5], the activity change % (negative = inhibition) is -8.17%.

As for `NNS(=O)(=O)c1ccc(Oc2ccc(S(=O)(=O)NN)cc2)cc1`, the Potency result in assay [7] and in [3] was “inactive” each time. Further, the compound was called inactive in assay [1] and in assay [4]. In addition, the activity change % (negative = inhibition) in assay [5] was -2.89%. In assay [6], the activation was -0.745%.

`CC1(C)CC(N)CC(C)(CN)C1` (stereo unspecified): the compound was classed as inactive in assay [1]. In [8], the Potency entry is “inactive”. Moreover, in [6], the activation is -1.29%.

In the case of `c1ccc(-c2ccc(-c3ccccc3)cc2)cc1`, the call in [1] and in assay [4] was inactive. Moreover, the Potency result in assay [2] and in assay [3] was “inactive” in each case. In assay [5], the activity change % (negative = inhibition) was 2.31%.

In the case of `O=[N+]([O-])c1ccc2c(c1)Cc1ccccc1-2`, the Potency entry in assay [2] was “inactive”. Moreover, the activity change % (negative = inhibition) in assay [5] was -0.921%. Besides, the activation in assay [6] was 4.31%.

On to `CCCC/C=C/CCCCO`, for which, in assay [1], the compound was classed as inactive. Besides, the Potency entry in [2] and in assay [8] was “inactive” throughout. For the same compound, in assay [5], the activity change % (negative = inhibition) is 0.772%.

On to `CCCCCCCCCCCCCO`, for which the compound was classed as inactive in assay [1] and in assay [4]. Also, the Potency result in assay [2] and in [3] was “inactive” each time. The Potency in assay [8] is 48.6 µM (active). The activation in [6] is -3%.

Take `CC(C)O.CC(C)O.CC(C)O.CC(C)O.[Ti]`: the Potency result in assay [7], in [2], in [3] and in assay [8] was “inactive” each time. In addition, the call in assay [1] and in assay [4] was inactive.

For the compound `c1ccc2c(c1)Cc1ccccc1-2`, the Potency result in assay [7], in [2] and in assay [3] was “inactive” throughout. In assay [5], the activity change % (negative = inhibition) was -15.6%. For the same compound, the activation in assay [6] was 2.83%.

For `CC(C)OB(OC(C)C)OC(C)C`, the Potency entry in assay [3] and in [8] was “inactive” throughout. For the same compound, the call in [4] was inactive. Further, the activation in [6] was 0.574%.

Consider `CCOC(=O)CC(O)(CC(=O)OCC)C(=O)OCC`, for which the outcome in [1] and in [4] was inactive. The Potency result in [3] was “inactive”. Besides, in assay [5], the activity change % (negative = inhibition) is 13%. Also, the activation in [6] was -0.036%.

As for `CCCCOCCOCCOC(C)=O`, the outcome in assay [1] and in [4] was inactive. Also, the Potency result in assay [3] and in assay [8] was “inactive” throughout. In assay [5], the activity change % (negative = inhibition) was -10.2%. Also, the activation in [6] is -0.502%.

On to `OC1CCC(C2CCCCC2)CC1` (stereo unspecified), for which the compound was classed as inactive in assay [1] and in assay [4]. Further, the Potency entry in assay [2] and in [8] was “inactive” each time. Also, the activity change % (negative = inhibition) in [5] was 4.98%. Also, the activation in assay [6] is 3.92%.

For the compound `O=C(OCC1CCC2OC2C1)C1CCC2OC2C1` (stereo unspecified), the call in [1] and in assay [4] was inactive. The Potency entry in assay [3] was “inactive”. Also, the activity change % (negative = inhibition) in [5] was 1.74%. Besides, the activation in assay [6] is 2.61%.

`CC1(C)C(=O)N(Cl)C(=O)N1Cl`: the call in assay [1] and in assay [4] was inactive. Also, the Potency entry in assay [2], in [3] and in assay [8] was “inactive” in each case. Also, in assay [6], the activation was -0.829%.

As to `CCCCCCCCCCCCCCO`, the outcome in assay [1] and in assay [4] was inactive. Also, the Potency entry in assay [3] and in assay [8] was “inactive” throughout. In addition, the activation in [6] was -1.8%.

As for `O=C(O)c1cccc(C(=O)O)c1`, in [1], the compound was called inactive. Further, the Potency result in assay [2] is “inactive”. Besides, the activity change % (negative = inhibition) in assay [5] is 17%.

Turning to `CCC(C)(C)C1CCC(O)CC1` (stereo unspecified), the outcome in [1] and in assay [4] was inactive. In assay [2], the Potency entry was “inactive”. Besides, the activity change % (negative = inhibition) in [5] was -5.82%. Moreover, the activation in [6] is 1.97%.

With `CCC(=O)C1C(=O)CC(C(=O)O)CC1=O` (stereo unspecified), the activation in assay [9] is -3.36%. Besides, the Potency result in [7], in [2] and in [3] was “inactive” each time. The compound was called inactive in assay [1] and in assay [4].

On to `Brc1ccc(Br)c(Br)c1`, for which the outcome in [1] and in assay [4] was inactive. Further, the Potency result in [2], in [3] and in [8] was “inactive” in each case. For the same compound, the activity change % (negative = inhibition) in assay [5] was -13.9%. Further, the activation in [6] is -2.82%.
